Reference: PubChem BioAssay (NCATS)
Results filed as inconclusive are left out. The source made the active and inactive calls. The call rests on the fitted dose curve; in most records, active means well fitted inhibition curve with a large enough effect; inconclusive means small, poorly fitted or top-dose-only effect; inactive means flat fitted curve, though single readings scatter.

target: Luciferin 4-monooxygenase (Photinus pyralis) (UniProt P08659); test: Biochemical firefly luciferase enzyme assay for NPC (AID 624030);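 further: purified P. pyralis luciferase at 10 nM with luciferin and ATP substrate; nearly all actives have a fitted effect of over 70% in size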; conditions: purified P. pyralis luciferase, luminescence, 5 min; series mostly up to 58.6 µM
Method in brief: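 Direct inhibition of firefly luciferase enzyme (10 nM final, 50 mM Tris Acetate) assessed by luminescence within 5 minutes. Percent activity scaled between DMSO and PTC124 positive control, with concentration-effect curves classified by fit quality and response.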

Sequence of Luciferin 4-monooxygenase (Photinus pyralis) (P08659 whole entry, looked up): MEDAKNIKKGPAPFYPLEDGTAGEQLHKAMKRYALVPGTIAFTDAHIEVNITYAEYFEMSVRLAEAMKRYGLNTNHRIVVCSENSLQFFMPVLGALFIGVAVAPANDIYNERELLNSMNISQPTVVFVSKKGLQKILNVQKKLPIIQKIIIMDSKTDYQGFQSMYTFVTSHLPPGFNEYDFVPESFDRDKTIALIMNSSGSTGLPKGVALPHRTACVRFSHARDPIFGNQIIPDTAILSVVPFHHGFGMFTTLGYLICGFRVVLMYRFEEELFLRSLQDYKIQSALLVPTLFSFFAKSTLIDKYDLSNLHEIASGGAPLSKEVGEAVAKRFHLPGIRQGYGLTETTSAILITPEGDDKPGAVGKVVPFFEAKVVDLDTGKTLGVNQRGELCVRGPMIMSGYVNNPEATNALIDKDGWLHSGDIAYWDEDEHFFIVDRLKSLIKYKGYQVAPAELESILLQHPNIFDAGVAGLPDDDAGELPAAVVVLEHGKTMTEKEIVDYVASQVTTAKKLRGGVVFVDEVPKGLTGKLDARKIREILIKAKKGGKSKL

Potency, inactive:
OC[C@H]1O[C@H](OC/C=C/c2ccccc2)[C@H](O)[C@@H](O)[C@@H]1O, CO/N=C1/CC2(CC3CC(C/C=C(/C)CC(C)/C=C\C=C4\COC5C(O)C(C)=CC(C(=O)O3)C45O)O2)OC(/C(C)=C/C(C)C)C1C (centres undefined), CCC(=O)OC1CCC2C3CCc4cc(O)ccc4C3CCC12C (centres undefined), C=C1C[C@@H]2[C@H]3CCC4=CC(=O)C=C[C@]4(C)[C@@]3(F)[C@@H](O)C[C@]2(C)[C@]1(O)C(=O)COC(C)=O, CC(C)(S)C(=O)N[C@H](CS)C(=O)O, CC(C)C[C@@H](NC(=O)[C@@H](COC(C)(C)C)NC(=O)[C@H](Cc1ccc(O)cc1)NC(=O)[C@@H](CO)NC(=O)[C@@H](Cc1c[nH]c2ccccc12)NC(=O)[C@@H](Cc1cnc[nH]1)NC(=O)[C@@H]1CCC(=O)N1)C(=O)N[C@H](CCCN=C(N)N)C(=O)N1CCC[C@H]1C(=O)NNC(N)=O, CC[C@H](C)[C@H](NC(=O)[C@H](CO)NC(=O)[C@H](CC(N)=O)NC(=O)[C@H](CC(C)C)NC(=O)[C@H](Cc1ccc(O)cc1)NC(=O)[C@H](CCCCN)NC(=O)[C@H](CCCCN)NC(=O)[C@@H](NC(=O)[C@H](C)NC(=O)[C@H](CCSC)NC(=O)[C@H](CCC(N)=O)NC(=O)[C@H](CCCCN)NC(=O)[C@H](CCCNC(=N)N)NC(=O)[C@H](CC(C)C)NC(=O)[C@H](CCCNC(=N)N)NC(=O)[C@@H](NC(=O)[C@H](Cc1ccc(O)cc1)NC(=O)[C@H](CC(N)=O)NC(=O)[C@H](CC(=O)O)NC(=O)[C@@H](NC(=O)[C@H](Cc1ccccc1)NC(=O)[C@@H](NC(=O)[C@H](C)NC(=O)[C@H](CC(=O)O)NC(=O)[C@H](CO)NC(=O)[C@@H](N)Cc1c[nH]cn1)C(C)C)[C@@H](C)O)[C@@H](C)O)C(C)C)C(=O)N[C@@H](CC(C)C)C(=O)N[C@@H](CC(N)=O)C(=O)O, CCC[C@]1(CCc2ccccc2)CC(O)=C([C@H](CC)c2cccc(NS(=O)(=O)c3ccc(C(F)(F)F)cn3)c2)C(=O)O1, CCOC(=O)[C@H](CCc1ccccc1)NC(C)C(=O)N1CC2(CC1C(=O)O)SCCS2 (some centres undefined)
